From ChEMBL document CHEMBL1201862, “PubChem BioAssay data set” (2004)
The campaign covered roughly 44,000 sequences. About 2,900 (6.6%) were called active. Rule as the data show it: active = GI50 up to about 1.1 µM and inactive = higher. Only a sample is shown. Potency and affinity values are given separately.

test system: MDA-MB-231

Substance | GI50
[Bis(aminomethyl)tetramethylenesilane]tetrachloropaltinum(IV), CHEMBL2146189 | 21 µM
[Bis(aminomethyl)pentamethylenesilane]tetrachloropaltinum(IV), CHEMBL2146204 | 19.6 µM
CISPLATIN, CHEMBL11359 | 22.4 µM
[Bis(aminomethyl)tetramethylenesilane]dichloropaltinum(II), CHEMBL2146205 | 48.6 µM
[Bis(aminomethyl)pentamethylenesilane]dichloropaltinum(II), CHEMBL2146202 | 2.01 µM
[Bis(aminomethyl)dimethylsilane]tetrachloroplatinum(IV), CHEMBL2146190 | 60.1 µM
